# The supplement of paper PMC8728848
# Many of the other results were omitted from the sample, so the strongest signals are more common in it than they were.
# Assays:
# Assay in all cases: glycan array binding signal (z-score within array); higher = stronger binding
# Conditions in all cases: glycan notation: IUPAC condensed, linker removed
# [1] = molecular target: Fuc(a1-2)[GalNAc(a1-3)]Gal(b1-4)GlcNAc(b1-6)GalNAc
# How it was run: (§1)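 Negative Z-scores can be read as non-binding. The Z-score is calculated within each array and then averaged across arrays of one protein sequence at different concentrations or buffers and across linkers. Arrays, 3228 in all, were curated from the Consortium for Functional Glycomics database and kept only where the protein sequence was available.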
# [2] = molecular target: Fuc(a1-3)GlcNAc
# How it was run: as §1
# [3] = molecular target: Fuc(a1-3)[Gal(b1-4)]Glc6S
# How it was run: as §1
# [4] = molecular target: Gal(a1-3)Gal(b1-3)GlcNAc(b1-3)GalNAc
# How it was run: as §1
# [5] = molecular target: Gal(a1-3)Gal(b1-4)GlcNAc(b1-6)GalNAc
# How it was run: as §1
# [6] = molecular target: Gal(a1-3)Gal(b1-4)[Fuc(a1-3)]GlcNAc(b1-2)Man(a1-3)[Gal(a1-3)Gal(b1-4)[Fuc(a1-3)]GlcNAc(b1-2)Man(a1-6)]Man(b1-4)GlcNAc(b1-4)GlcNAc
# How it was run: as §1
# [7] = molecular target: Gal(a1-3)GalNAc
# How it was run: as §1
# [8] = molecular target: Gal(b1-3)Gal(b1-4)GlcNAc
# How it was run: as §1
# [9] = molecular target: Gal(b1-3)GalNAc(a1-3)[Fuc(a1-2)]Gal(b1-4)Glc
# How it was run: as §1
# [10] = molecular target: Gal(b1-3)GlcNAc(b1-2)[Gal(b1-3)GlcNAc(b1-6)]Man(a1-6)[Gal(b1-3)GlcNAc(b1-2)Man(a1-3)]Man(b1-4)GlcNAc(b1-4)GlcNAc
# How it was run: as §1
# [11] = molecular target: Gal(b1-3)GlcNAc(b1-3)GalNAc
# How it was run: as §1
# [12] = molecular target: Gal(b1-4)GalNAc(a1-3)[Fuc(a1-2)]Gal(b1-4)GlcNAc
# How it was run: as §1
# [13] = molecular target: Gal(b1-4)GlcNAc(b1-2)Man
# How it was run: as §1
# [14] = molecular target: Gal(b1-4)GlcNAc(b1-2)Man(a1-3)[Gal(b1-4)GlcNAc(b1-2)Man(a1-6)]Man(b1-4)GlcNAc(b1-4)[Fuc(a1-6)]GlcNAc
# How it was run: as §1
# [15] = molecular target: Gal(b1-4)GlcNAc(b1-2)Man(a1-6)Man(b1-4)GlcNAc(b1-4)GlcNAc
# How it was run: as §1
# [16] = molecular target: Gal(b1-4)GlcNAc(b1-3)Gal(b1-4)Glc
# How it was run: as §1
# [17] = molecular target: Gal(b1-4)GlcNAc(b1-3)Gal(b1-4)GlcNAc(b1-2)Man(a1-3)[Gal(b1-4)GlcNAc(b1-3)Gal(b1-4)GlcNAc(b1-2)Man(a1-6)]Man(b1-4)GlcNAc(b1-4)GlcNAc
# How it was run: as §1
# [18] = molecular target: Gal(b1-4)GlcNAc(b1-3)Gal(b1-4)GlcNAc(b1-2)Man(a1-3)[Gal(b1-4)GlcNAc(b1-3)Gal(b1-4)GlcNAc(b1-2)Man(a1-6)]Man(b1-4)GlcNAc(b1-4)[Fuc(a1-6)]GlcNAc
# How it was run: as §1
# [19] = molecular target: Gal(b1-4)GlcNAc(b1-3)Gal(b1-4)GlcNAc(b1-3)Gal(b1-4)GlcNAc(b1-2)Man(a1-3)[Gal(b1-4)GlcNAc(b1-3)Gal(b1-4)GlcNAc(b1-3)Gal(b1-4)GlcNAc(b1-2)Man(a1-6)]Man(b1-4)GlcNAc(b1-4)GlcNAc
# How it was run: as §1
# [20] = molecular target: Gal(b1-4)GlcNAc(b1-3)Gal(b1-4)GlcNAc(b1-3)[Gal(b1-4)GlcNAc(b1-3)Gal(b1-4)GlcNAc(b1-6)]GalNAc
# How it was run: as §1
# [21] = molecular target: Gal(b1-4)GlcNAc(b1-3)Gal(b1-4)GlcNAc(b1-6)[Gal(b1-3)]GalNAc
# How it was run: as §1
# [22] = molecular target: Gal(b1-4)GlcNAc(b1-3)[Fuc(a1-3)GlcNAc(b1-6)]Gal(b1-4)Glc
# How it was run: as §1
# [23] = molecular target: Gal6S(b1-3)GlcNAc
# How it was run: as §1
# [24] = molecular target: Glc(a1-4)Glc
# How it was run: as §1
# [25] = molecular target: GlcA3S(b1-3)Gal(b1-4)GlcNAc(b1-2)Man
# How it was run: as §1
# [26] = molecular target: GlcNAc(b1-3)Gal(b1-4)GlcNAc(b1-3)Gal(b1-4)GlcNAc(b1-2)Man(a1-3)[GlcNAc(b1-3)Gal(b1-4)GlcNAc(b1-3)Gal(b1-4)GlcNAc(b1-2)Man(a1-6)]Man(b1-4)GlcNAc(b1-4)GlcNAc
# How it was run: as §1
# [27] = molecular target: GlcNAc(b1-3)Gal(b1-4)GlcNAc(b1-3)Gal(b1-4)GlcNAc(b1-3)Gal(b1-4)GlcNAc(b1-2)[GlcNAc(b1-3)Gal(b1-4)GlcNAc(b1-3)Gal(b1-4)GlcNAc(b1-3)Gal(b1-4)GlcNAc(b1-6)]Man(a1-6)[GlcNAc(b1-3)Gal(b1-4)GlcNAc(b1-3)Gal(b1-4)GlcNAc(b1-3)Gal(b1-4)GlcNAc(b1-2)Man(a1-3)]Man(b1-4)GlcNAc(b1-4)[Fuc(a1-6)]GlcNAc
# How it was run: as §1
# [28] = molecular target: Kdn(a2-3)Gal(b1-4)Glc
# How it was run: as §1
# [29] = molecular target: Man(a1-3)[Man(a1-6)]Man(a1-6)[Man(a1-2)Man(a1-3)]Man(b1-4)GlcNAc(b1-4)GlcNAc
# How it was run: as §1
# [30] = molecular target: Neu5Ac(a2-3)Gal(b1-3)GlcNAc(b1-2)Man(a1-3)[GlcNAc(b1-4)][Neu5Ac(a2-3)Gal(b1-3)GlcNAc(b1-2)Man(a1-6)]Man(b1-4)GlcNAc(b1-4)GlcNAc
# How it was run: as §1
# [31] = molecular target: Neu5Ac(a2-3)Gal(b1-3)[GlcNAc(b1-6)]GalNAc
# How it was run: as §1
# [32] = molecular target: Neu5Ac(a2-3)Gal(b1-4)GlcNAc(b1-2)Man(a1-3)[Neu5Ac(a2-6)Gal(b1-4)GlcNAc(b1-2)Man(a1-6)]Man(b1-4)GlcNAc(b1-4)GlcNAc
# How it was run: as §1
# [33] = molecular target: Neu5Ac(a2-3)Gal(b1-4)GlcNAc(b1-3)Gal(b1-4)GlcNAc(b1-2)Man(a1-3)[Neu5Ac(a2-3)Gal(b1-4)GlcNAc(b1-3)Gal(b1-4)GlcNAc(b1-2)Man(a1-6)]Man(b1-4)GlcNAc(b1-4)GlcNAc
# How it was run: as §1
# [34] = molecular target: Neu5Ac(a2-3)Gal(b1-4)GlcNAc(b1-3)Gal(b1-4)GlcNAc(b1-3)Gal(b1-4)GlcNAc(b1-2)Man(a1-3)[Neu5Ac(a2-3)Gal(b1-4)GlcNAc(b1-3)Gal(b1-4)GlcNAc(b1-3)Gal(b1-4)GlcNAc(b1-2)Man(a1-6)]GalNAc
# How it was run: as §1
# [35] = molecular target: Neu5Ac(a2-3)Gal(b1-4)GlcNAc(b1-3)[Neu5Ac(a2-3)Gal(b1-4)GlcNAc(b1-6)]GalNAc
# How it was run: as §1
# [36] = molecular target: Neu5Ac(a2-3)Gal(b1-4)GlcNAc(b1-6)[Gal(b1-3)]GalNAc
# How it was run: as §1
# [37] = molecular target: Neu5Ac(a2-3)Gal(b1-4)GlcNAc6S
# How it was run: as §1
# [38] = molecular target: Neu5Ac(a2-3)[GalNAc(b1-4)]Gal(b1-4)GlcNAc
# How it was run: as §1
# [39] = molecular target: Neu5Ac(a2-6)Gal(b1-4)GlcNAc(b1-3)Gal(b1-4)GlcNAc(b1-3)Gal(b1-4)GlcNAc(b1-2)Man(a1-3)[Neu5Ac(a2-6)Gal(b1-4)GlcNAc(b1-3)Gal(b1-4)GlcNAc(b1-3)Gal(b1-4)GlcNAc(b1-2)Man(a1-6)]GalNAc
# How it was run: as §1
# [40] = molecular target: Neu5Ac(a2-6)Gal(b1-4)GlcNAc(b1-3)Gal(b1-4)GlcNAc(b1-3)[Neu5Ac(a2-6)Gal(b1-4)GlcNAc(b1-3)Gal(b1-4)GlcNAc(b1-6)]GalNAc
# How it was run: as §1
# [41] = molecular target: Neu5Ac(a2-6)Gal(b1-4)GlcNAc(b1-3)Gal(b1-4)[Fuc(a1-3)]GlcNAc(b1-3)Gal(b1-4)[Fuc(a1-3)]GlcNAc
# How it was run: as §1
# [42] = molecular target: Neu5Ac(a2-8)Neu5Ac(a2-3)Gal(b1-4)Glc
# How it was run: as §1
# [43] = molecular target: Neu5Gc(a2-3)Gal(b1-4)GlcNAc(b1-3)Gal(b1-4)GlcNAc(b1-2)Man(a1-3)[Neu5Gc(a2-3)Gal(b1-4)GlcNAc(b1-3)Gal(b1-4)GlcNAc(b1-2)Man(a1-6)]Man(b1-4)GlcNAc(b1-4)GlcNAc
# How it was run: as §1
# [44] = molecular target: Neu5Gc(a2-3)Gal(b1-4)[Fuc(a1-3)]GlcNAc
# How it was run: as §1
# [45] = molecular target: Neu5Gc(a2-6)Gal(b1-4)GlcNAc
# How it was run: as §1
binder,measurement,setting,value
ACA (Amaranthus caudatus) (protein) MAGLPVIMCLKSNNNQKYLRYQSDNIQQYGLLQFSADKILDPLAQFEVEPSKTYDGLVHIKSRYTNKYLVRWSPNHYWITASANEPDENKSNWACTLFKPLYVEEGNMKKVRLLHVQLGHYTQNYTVGGSFVSYLFAESSQIDTGSKDVFHVIDWKSIFQFPKRYVTFKGNNGKYLGVITINQLPCLQFGYDNLNDPKVAHEMFVTSNGTICIKSTYMNKFWRLSTDDWILVDGNDPRETNEAAALFRSDVHDFNVISLLNMQKTWFIKRFTSGKPGFINCMNAATQNVDETAILEIIELGSNN,glycan array binding signal (z-score),[1],-0.116
same,glycan array binding signal (z-score),[2],-0.103
same,glycan array binding signal (z-score),[3],0.058
same,glycan array binding signal (z-score),[4],-0.395
same,glycan array binding signal (z-score),[5],-0.246
same,glycan array binding signal (z-score),[6],-0.878
same,glycan array binding signal (z-score),[7],0.156
same,glycan array binding signal (z-score),[8],0.13
same,glycan array binding signal (z-score),[9],-0.399
same,glycan array binding signal (z-score),[10],-0.184
same,glycan array binding signal (z-score),[11],0.052
same,glycan array binding signal (z-score),[12],-0.471
same,glycan array binding signal (z-score),[13],-0.376
same,glycan array binding signal (z-score),[14],0.193
same,glycan array binding signal (z-score),[15],-0.378
same,glycan array binding signal (z-score),[16],-0.12
same,glycan array binding signal (z-score),[17],4.74
same,glycan array binding signal (z-score),[18],3.63
same,glycan array binding signal (z-score),[19],5.84
same,glycan array binding signal (z-score),[20],5.24
same,glycan array binding signal (z-score),[21],3.84
same,glycan array binding signal (z-score),[22],0.71
same,glycan array binding signal (z-score),[23],-0.469
same,glycan array binding signal (z-score),[24],0.351
same,glycan array binding signal (z-score),[25],-0.456
same,glycan array binding signal (z-score),[26],3.43
same,glycan array binding signal (z-score),[27],0.586
same,glycan array binding signal (z-score),[28],-0.204
same,glycan array binding signal (z-score),[29],6.44
same,glycan array binding signal (z-score),[30],-0.413
same,glycan array binding signal (z-score),[31],-0.266
same,glycan array binding signal (z-score),[32],-0.42
same,glycan array binding signal (z-score),[33],3.13
same,glycan array binding signal (z-score),[34],9.87
same,glycan array binding signal (z-score),[35],0.132
same,glycan array binding signal (z-score),[36],0.029
same,glycan array binding signal (z-score),[37],-0.219
same,glycan array binding signal (z-score),[38],-0.069
same,glycan array binding signal (z-score),[39],3.17
same,glycan array binding signal (z-score),[40],4.69
same,glycan array binding signal (z-score),[41],0.326
same,glycan array binding signal (z-score),[42],-0.424
same,glycan array binding signal (z-score),[43],1.25
same,glycan array binding signal (z-score),[44],-0.167
same,glycan array binding signal (z-score),[45],-0.372
